# Screening data (PubChem)
# An excerpt weighted towards active compounds, which were near 4.4% of everything screened.
# p53ts 32C tox – qHTS Screen for Compounds that Selectively Target Cancer Cells with p53 Mutations: Cytotoxicity of p53ts Cells at the Permissive Temperature; H1299-p53A138V at 32C, ATP luminescence viability, 24 h; Potency, µM (highest dose often 46.1 µM), without a hit: top-dose activity change, negative = cytotoxicity, hits mostly cytotoxic; 0.93% of 130,000 active; AID 924, 2007;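 also: 0% = DMSO and -100% = full killing by reference compound; nearly all actives have a fitted effect of over 55% in size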
#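 Cells: H1299 p53ts (A138V), 600/well, pre-incubated 16–30 h at 37C. Cpd up to 46 uM, 24 h, 32C. Readout: ATPlite luminescence, 20 min RT. Normalization: DMSO vs tamoxifen 100 uM. AC50 by Hill equation.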
# HPGD inh – qHTS Assay for Inhibitors of HPGD (15-Hydroxyprostaglandin Dehydrogenase); purified HPGD, NADH fluorescence kinetic, PGE2 substrate; Potency, µM, without a hit: at the top dose activity change, negative = inhibition, most hits filed as inhibitors; 4.3% of 150,000 active; AID 894, 2007; active = well fitted inhibition curve with a large enough effect, not every such curve was filed as active; inconclusive = small, poorly fitted or top-dose-only effect, or another doubt; inactive = no such curve, though single readings can be large or run the other way
#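 20 nM HPGD preincubated 15 min at room temperature with compound in 50 mM Tris-HCl pH 8, 0.01% Tween 20. Started with 1 mM NAD+ and 30 uM prostaglandin E2; NADH fluorescence (360/450 nm) read 5 times over 30-s intervals, last minus first.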
# p53ts 39C tox – qHTS Screen for Compounds that Selectively Target Cancer Cells with p53 Mutations: Cytotoxicity of p53ts Cells at the Nonpermissive Temperature; AID 902, 2007; H1299-p53A138V viability at 39C, ATP luminescence, 24 h; Potency, µM (highest dose often 46.1 µM), without a hit: at the highest dose activity change, negative = cell killing, actives largely listed as cytotoxic; 1.5% of 130,000 active; also: nearly all actives have a fitted effect of over 55% in size
# ALOX12 inhib – qHTS Assay for Inhibitors of 12-hLO (12-human lipoxygenase); Polyunsaturated fatty acid lipoxygenase ALOX12 (Homo sapiens), P18054; purified 12-hLO, xylenol orange hydroperoxide absorbance; Potency, µM (series often up to 57.1 µM), for the others: at the highest dose activity change, negative = inhibition, actives largely listed as inhibitors; 0.12% of 150,000 active; AID 1452, 2008; also: nearly all actives have a fitted effect of over 55% in size
# Target sequence (P18054 whole entry, looked up): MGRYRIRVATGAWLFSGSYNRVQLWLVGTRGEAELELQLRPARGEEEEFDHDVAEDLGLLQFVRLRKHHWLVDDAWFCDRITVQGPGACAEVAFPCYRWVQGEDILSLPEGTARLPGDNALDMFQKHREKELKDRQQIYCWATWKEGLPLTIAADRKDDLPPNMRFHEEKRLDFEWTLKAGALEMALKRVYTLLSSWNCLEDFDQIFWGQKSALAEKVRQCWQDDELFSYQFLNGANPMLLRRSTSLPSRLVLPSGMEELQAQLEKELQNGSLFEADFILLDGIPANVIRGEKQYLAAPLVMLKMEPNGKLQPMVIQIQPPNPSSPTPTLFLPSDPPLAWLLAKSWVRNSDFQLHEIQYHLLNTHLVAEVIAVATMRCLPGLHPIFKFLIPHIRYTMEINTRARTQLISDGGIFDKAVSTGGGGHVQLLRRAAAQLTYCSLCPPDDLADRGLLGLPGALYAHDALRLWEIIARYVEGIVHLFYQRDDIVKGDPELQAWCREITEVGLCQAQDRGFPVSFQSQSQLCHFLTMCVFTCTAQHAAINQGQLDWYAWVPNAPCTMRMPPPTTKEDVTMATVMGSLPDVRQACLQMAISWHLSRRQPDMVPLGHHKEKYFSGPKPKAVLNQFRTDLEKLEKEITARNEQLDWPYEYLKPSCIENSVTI
#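 Hydroperoxide output read as Fe(III)-xylenol orange absorbance, 573-to-405 nm ratio, after 30 min reaction with 40 uM arachidonic acid. Enzyme: 150 nM purified human 12hLO, 15 min compound preincubation; 25 mM Hepes pH 7.0, room temperature.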
# * = called active by the depositor; ? = inconclusive; · = no result given; [ ] = dose if it differs, or a comment. Unless noted, calls follow the shape of the dose curve; as a rule, active = well fitted curve in the direction sought with a large enough effect; inconclusive = small, poorly fitted or top-dose-only effect, or another doubt; inactive = no such curve, though single readings can be large; an effect the other way counts as inactive or inconclusive. Unless noted, % is scaled to controls: 0 for no effect and ±100 for the full control effect; potency is read from the fitted curve at half-maximal effect.
SMILES,p53ts 32C tox,HPGD inh,p53ts 39C tox,ALOX12 inhib
COc1ccc2c(c1)CC(C(=O)Nc1ccc(Br)c(C)c1)CO2 (stereo not drawn),-7%,·,?,·
CCOc1ccc(CCNC(=O)c2cc3sc(CC)cc3n2C)cc1OCC,2%,·,-19%,·
O=C(Nc1cccc(C(F)(F)F)c1)Nc1nnc(N2CCCCCC2)s1,-4%,·,-3%,·
O=C(Nc1ccc(F)cc1F)c1c2c(nc3ccccc13)C(=O)N(C1CCCCC1)C2,-2%,·,?,·
CCOc1ccc(NC(=O)C(C)Sc2nnc3cc(C)c4ccccc4n23)cc1 (stereo not drawn),9%,·,8%,·
COc1ccc(-c2nnc(Nc3ccc(OC)c(C(=O)N4CCCCC4)c3)c3ccccc23)cc1,·,14µM*,15%,-17%
Nc1ccccc1Nc1cc(-c2ccccc2)nn1-c1ccccc1,-2%,-11%,-15%,-1%
Cc1ccc(C(=O)N/N=C\c2cccn2C)cn1,·,14µM*,·,-13%
Cc1nc2sc(C(c3cccs3)N3CCOCC3)c(O)n2n1 (stereo not drawn),13µM*,-4%,?,-4%
COc1ccc(CCNC(=O)NCc2noc3ccccc23)c(OC)c1,10%,·,-10%,·
COc1cc2c(cc1OC)C1=C(C#N)COCN1CC2,-12%,?,11%,-21%
CCOc1ccc(NS(=O)(=O)c2ccc3c(c2)CCN3C(=O)CCC(=O)O)cc1,-3%,-8%,-1%,1%
Oc1ccccc1OCc1nc2ccccc2s1,-24%,13µM*,-17%,0%
O=C1c2ccccc2S(=O)(=O)N1CC1CC(c2ccccc2Cl)=NO1 (stereo not drawn),·,14µM*,·,-6%
Cc1cccc(OCCN2C(=O)C(=O)c3cccc(C)c32)c1,·,-15%,·,0%
Cc1cccc(C(=O)Nc2cc3nn(-c4ccc(C(C)C)cc4)nc3cc2C)c1,-17%,·,-18%,·
COc1ccccc1C(=O)NCc1ccccc1,0%,11µM*,6%,-9%
CCOC(=O)c1sc(NC(=O)c2cc(-c3ccccc3)nc3ccccc23)c(C#N)c1C,·,16µM*,·,-2%
CCOc1ccc(C2C(=O)N(C3CCCCCC3)CC(=O)N2CCc2ccccc2)cc1OC (stereo not drawn),4%,·,?,·
CCN1CCN(C(=S)c2ccc(Cl)cc2)CC1,·,10µM*,·,2%
O=C1c2ccccc2NC(c2ccc3c(c2)OCCO3)N1c1ccc2c(c1)OCCO2 (stereo not drawn),6.3µM*,-22%,5µM*,-3%
CC#CCC1(C(=O)OC)C(=O)NC[C@H]1c1ccccc1 (stereo partly drawn),·,-4%,·,4%
Cc1nc(NC(=O)c2oc3ccccc3c2C)sc1C(=O)N(C)C,-16%,32µM*,-10%,1%
COc1ccc(OC)c(NC(=O)Nc2cccc(OCc3cc(=O)n4cc(C)ccc4n3)c2)c1,6.3µM*,·,6.3µM*,·
Cc1cc(C)n2nc(C(=O)Nc3ccccc3N3CCOCC3)nc2n1,-8%,-16%,10%,2%
SMILES,p53ts 32C tox,HPGD inh,p53ts 39C tox,ALOX12 inhib
CC1CCN(c2ncnc3c2cnn3-c2ccccc2)CC1,·,28µM*,·,-8%
CCn1c2ccccc2c2cc(CN3CCN(Cc4ccc(Cl)cc4)CC3)ccc21,-10%,·,?,·
CCOc1ccc(-n2c(C)nc3cc(C(=O)NCc4ccco4)ccc32)cc1,?,8.9µM*,-8%,-6%
CCOC(=O)C1CCCN(C(=O)c2ccc(NC(=O)c3nsc4ccccc34)cc2)C1 (stereo not drawn),-16%,·,?,·
CC(C)COC[C@H](CN(Cc1ccccc1)c1ccccc1)N1CCCC1,-11%[20.6 µM],-4%,-25%[20.6 µM],0%[25.6 µM]
CC1(C)CC(=O)C(C(C2=C(O)CC(C)(C)CC2=O)c2ccc([N+](=O)[O-])cc2)C(=O)C1 (stereo not drawn),·,·,·,-5%
Cn1cc([N+](=O)[O-])c(C(=O)Nc2ccc(C(=O)N3CCCCC3)cc2)n1,·,0.4µM*,·,-1%
Clc1cccc(CSc2nnc(-c3cccnc3)n2Cc2ccco2)c1,3%,-17%,5%,4%
COC(=O)c1cc(=O)c(O)c2c(O)c(O)ccc2c1,1%,7.9µM*,1%,?
CCCCCCCCCc1nc(N)n[nH]1,·,2%,·,3%
Cc1ccc(Nc2ccc(C(=O)N3CCCC3)cn2)c(C)c1,·,2.2µM*,·,-7%
